Assay results: PubChem BioAssay (Tox21)
Where “and” joins values, the source holds several entries; their conditions need not be identical. Equal values may be shown once. Some compounds were tested as several samples or in several runs, with calls that do not always agree. Calls of active or inactive are those of the source. Where a call stands in place of a potency, no number is given. Unless noted, the call rests on the fitted dose curve; in most records, active means well fitted curve in the direction sought with a large enough effect in the repeat runs; inconclusive means weak or mixed curves; inactive means no such curve, though single readings can be large; an effect the other way counts as inactive or inconclusive.

Legend:
[1] = qHTS assay to identify small molecule antagonists of the glucocorticoid receptor (GR) signaling pathway - cell viability counter screen (AID 720693); further: nearly all actives have a fitted effect of over 55% in size
[2] = qHTS assay for identifying genotoxic compounds that show differential cytotoxicity against isogenic chicken DT40 cell lines with known DNA damage response pathways - wild type cell line (AID 743012); further: nearly all actives have a fitted effect of over 60% in size
Procedure, shortened: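 Quantitative HTS on parental DT40 cells: 40 h compound treatment at 37 C/5% CO2, with viability then determined by CellTiter-Glo luminescence. Values serve as the DNA repair-proficient reference for differential cytotoxicity.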

[3] = qHTS assay for identifying genotoxic compounds that show differential cytotoxicity against isogenic chicken DT40 cell lines with known DNA damage response pathways - Rev3 mutant cell line (AID 743014); further: nearly all actives have a fitted effect of over 55% in size
[4] = qHTS assay for identifying genotoxic compounds that show differential cytotoxicity against isogenic chicken DT40 cell lines with known DNA damage response pathways - Rad54/Ku70 mutant cell line (AID 743015); further: nearly all actives have a fitted effect of over 60% in size
[5] = qHTS assay to identify small molecule antagonists of the androgen receptor (AR) signaling pathway - cell viability counter screen (AID 743033; further: nearly all actives have a fitted effect of over 45% in size)
[6] = qHTS assay to identify small molecule antagonists of the androgen receptor (AR) signaling pathway using the MDA cell line - cell viability counter screen (AID 743041; further: nearly all actives have a fitted effect of over 45% in size)
Procedure, shortened: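 Same-well cytotoxicity was assessed by CellTiter-Fluor in MDA-kb2 AR-luc cells after 16 h of compound treatment under R1881 agonism.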

[7] = qHTS assay to identify small molecule antagonists of the thyroid receptor (TR) signaling pathway - cell viability counter screen (AID 743064); further: nearly all actives have a fitted effect of over 50% in size
Procedure, shortened: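 CellTiter-Fluor readout, 30 min at 37 °C/5% CO2, following 23.5 h incubation of GH3.TRE-Luc cells with test compound and 1 nM T3 (final).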

[8] = qHTS assay to identify small molecule antagonists of the thyroid receptor (TR) signaling pathway (AID 743065); further: series mostly up to about 70 µM; nearly all actives have a fitted effect of over 55% in size
Procedure, shortened: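 GH3.TRE-Luc rat pituitary cells (two TREs driving luciferase) were dosed with compound, then stimulated with 1 nM T3 (final) for 23.5 h at 37 C. ONE-Glo luminescence was the read-out, with CellTiter-Fluor fluorescence as the cytotoxicity counter-screen.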

[9] = system: thyroid hormone receptor (rat, GH3 cells); experiment: qHTS assay to identify small molecule agonists of the thyroid receptor (TR) signaling pathway (AID 743066; calls by dose curve)
[10] = target: Estrogen receptor (Homo sapiens) (UniProt P03372); experiment: qHTS assay to identify small molecule antagonists of the estrogen receptor alpha (ER-alpha) signaling pathway (AID 743069; active means well fitted curve in the direction sought with a large enough effect in the signal ratio in the repeat runs, not every such curve was filed as active; inconclusive means weak or mixed curves, or effect the other way; inactive means no such curve, though single readings can be large or run the other way; the % refers to the signal ratio; further: potency means the concentration at half of the fitted maximal effect)
Procedure, shortened: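 Reporter cells (ER-alpha-bla, HEK293 background) are conditioned overnight in stripped-serum medium (2% charcoal-stripped FBS). Compound and 17beta-estradiol exposure runs 18 hr at 37C, 5% CO2.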

[11] = qHTS assay to identify small molecule antagonists of the estrogen receptor alpha (ER-alpha) signaling pathway - cell viability counter screen (AID 743074; calls by dose curve;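 further: HEK293 cells carrying ER-alpha-UAS-bla reporter stimulated with 17beta-estradiol; nearly all actives have a fitted effect of over 45% in size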)
[12] = target: Estrogen receptor (Homo sapiens) (UniProt P03372); experiment: qHTS assay to identify small molecule agonists of the estrogen receptor alpha (ER-alpha) signaling pathway (AID 743075; calls by dose curve;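 further: HEK293 GripTite cells with ER-alpha and UAS-driven beta-lactamase reporter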)
[13] = target: Estrogen receptor (Homo sapiens) (UniProt P03372); experiment: qHTS assay to identify small molecule agonists of the estrogen receptor alpha (ER-alpha) signaling pathway using the BG1 cell line (AID 743079); further: nearly all actives have a fitted effect of over 20% in size
[14] = qHTS assay to identify small molecule antagonists of the estrogen receptor alpha (ER-alpha) signaling pathway using the BG1 cell line (AID 743080; calls by dose curve;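 further: BG1 cells stimulated with 17beta-estradiol alongside compound; series mostly up to about 70 µM; nearly all actives have a fitted effect of over 25% in size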)
Procedure, shortened: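 BG1Luc4E2, endogenous ER-alpha, 4xERE-luc; 5 d charcoal-stripped FBS, phenol red free; 24 h plating; cpd + 17beta-estradiol 21.5 h, 37 C/5% CO2; CellTiter-Fluor viability 30 min, then ONE-Glo luciferase 30 min RT.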

[15] = qHTS assay to identify small molecule antagonists of the estrogen receptor alpha (ER-alpha) signaling pathway using the BG1 cell line - cell viability counter screen (AID 743081);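 further: compound given together with 17beta-estradiol as the ER stimulus; series mostly up to about 70 µM; nearly all actives have a fitted effect of over 45% in size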
[16] = target: Aromatase (Homo sapiens) (UniProt P11511); experiment: qHTS assay to identify aromatase inhibitors (AID 743083); further: series mostly up to about 70 µM; nearly all actives have a fitted effect of over 55% in size
[17] = target: Androgen receptor (Homo sapiens) (UniProt P10275); experiment: qHTS assay to identify small molecule agonists of the androgen receptor (AR) signaling pathway (AID 743036; active means well fitted activation curve with a large enough effect in the signal ratio in the repeat runs, with a control signal flat, not every such curve was filed as active; inconclusive means weak or mixed curves, or effect the other way; inactive means no such curve, though single readings can be large or run the other way; the % refers to the signal ratio)
Procedure, shortened: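 Following a 4 h settling period, AR-UAS-bla HEK293 cells were dosed with compounds for 16 h at 37C. A 2 h room-temperature incubation with LiveBLAzer B/G FRET substrate preceded the fluorescence measurement.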

[18] = target: Androgen receptor (Homo sapiens) (UniProt P10275); experiment: qHTS assay to identify small molecule agonists of the androgen receptor (AR) signaling pathway using the MDA cell line (AID 743040; further: nearly all actives have a fitted effect of over 20% in size)
Procedure, shortened: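 Human breast carcinoma MDA-kb2 reporter cells (MMTV-luc, AR/GR elements) were treated for 16 h at 37C in 0% CO2 following a 5 h settling period. Signal was quantified by ONE-Glo luminescence.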

[19] = target: Androgen receptor (Homo sapiens) (UniProt P10275); experiment: qHTS assay to identify small molecule antagonists of the androgen receptor (AR) signaling pathway using the MDA cell line (AID 743042; further: nearly all actives have a fitted effect of over 55% in size)
Procedure, shortened: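 MDA-kb2 breast carcinoma cells carrying MMTV-luciferase (AR/GR responsive) were co-treated with compounds and the agonist R1881 for 16 h at 37C. Inhibition read as ONE-Glo luminescence; CellTiter-Fluor fluorescence measured in parallel for cytotoxicity.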

[20] = target: Androgen receptor (Homo sapiens) (UniProt P10275); experiment: qHTS assay to identify small molecule antagonists of the androgen receptor (AR) signaling pathway (AID 743035; active means well fitted inhibition curve with a large enough effect in the signal ratio in the repeat runs, not every such curve was filed as active; inconclusive means weak or mixed curves, or effect the other way; inactive means no such curve, though single readings can be large or run the other way; the % refers to the signal ratio)
Procedure, shortened: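 Cell line: GeneBLAzer AR-UAS-bla GripTite (HEK293). Stimulus: R1881 added after compound. Exposure: 16 h, 37C, 5% CO2. Readout: LiveBLAzer B/G FRET fluorescence after 2 h at room temperature.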

Sequence of Estrogen receptor (Homo sapiens) (P03372 whole entry, looked up): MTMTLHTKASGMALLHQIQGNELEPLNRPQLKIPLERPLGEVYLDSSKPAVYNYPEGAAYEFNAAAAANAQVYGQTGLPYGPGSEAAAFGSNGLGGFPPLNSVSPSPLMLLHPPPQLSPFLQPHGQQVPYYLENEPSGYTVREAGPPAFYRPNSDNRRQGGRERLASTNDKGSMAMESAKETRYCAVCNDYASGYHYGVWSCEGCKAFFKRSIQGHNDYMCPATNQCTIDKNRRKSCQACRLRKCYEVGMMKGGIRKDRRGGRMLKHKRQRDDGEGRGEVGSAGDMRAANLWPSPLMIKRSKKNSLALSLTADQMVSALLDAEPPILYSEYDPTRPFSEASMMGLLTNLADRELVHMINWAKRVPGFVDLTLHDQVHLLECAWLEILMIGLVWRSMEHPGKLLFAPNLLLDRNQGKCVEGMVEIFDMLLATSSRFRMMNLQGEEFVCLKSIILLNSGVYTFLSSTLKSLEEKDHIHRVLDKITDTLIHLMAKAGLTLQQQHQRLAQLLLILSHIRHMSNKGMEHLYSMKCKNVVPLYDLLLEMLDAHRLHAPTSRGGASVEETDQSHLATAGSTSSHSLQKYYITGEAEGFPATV
Sequence of Aromatase (Homo sapiens) (P11511 whole entry, looked up): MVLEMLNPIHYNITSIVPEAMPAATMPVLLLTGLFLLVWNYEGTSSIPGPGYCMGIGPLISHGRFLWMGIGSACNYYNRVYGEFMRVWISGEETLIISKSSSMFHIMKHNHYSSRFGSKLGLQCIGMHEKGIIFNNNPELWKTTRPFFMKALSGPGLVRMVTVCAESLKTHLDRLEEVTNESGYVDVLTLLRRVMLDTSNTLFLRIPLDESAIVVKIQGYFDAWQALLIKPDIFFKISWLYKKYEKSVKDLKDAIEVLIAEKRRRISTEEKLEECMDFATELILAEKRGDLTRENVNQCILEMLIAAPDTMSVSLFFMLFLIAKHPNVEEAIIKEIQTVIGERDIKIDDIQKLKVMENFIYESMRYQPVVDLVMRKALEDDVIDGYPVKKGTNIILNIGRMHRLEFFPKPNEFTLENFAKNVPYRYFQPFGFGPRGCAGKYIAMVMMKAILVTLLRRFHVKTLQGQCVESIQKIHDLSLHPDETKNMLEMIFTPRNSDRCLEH
Sequence of Androgen receptor (Homo sapiens) (P10275 whole entry, looked up): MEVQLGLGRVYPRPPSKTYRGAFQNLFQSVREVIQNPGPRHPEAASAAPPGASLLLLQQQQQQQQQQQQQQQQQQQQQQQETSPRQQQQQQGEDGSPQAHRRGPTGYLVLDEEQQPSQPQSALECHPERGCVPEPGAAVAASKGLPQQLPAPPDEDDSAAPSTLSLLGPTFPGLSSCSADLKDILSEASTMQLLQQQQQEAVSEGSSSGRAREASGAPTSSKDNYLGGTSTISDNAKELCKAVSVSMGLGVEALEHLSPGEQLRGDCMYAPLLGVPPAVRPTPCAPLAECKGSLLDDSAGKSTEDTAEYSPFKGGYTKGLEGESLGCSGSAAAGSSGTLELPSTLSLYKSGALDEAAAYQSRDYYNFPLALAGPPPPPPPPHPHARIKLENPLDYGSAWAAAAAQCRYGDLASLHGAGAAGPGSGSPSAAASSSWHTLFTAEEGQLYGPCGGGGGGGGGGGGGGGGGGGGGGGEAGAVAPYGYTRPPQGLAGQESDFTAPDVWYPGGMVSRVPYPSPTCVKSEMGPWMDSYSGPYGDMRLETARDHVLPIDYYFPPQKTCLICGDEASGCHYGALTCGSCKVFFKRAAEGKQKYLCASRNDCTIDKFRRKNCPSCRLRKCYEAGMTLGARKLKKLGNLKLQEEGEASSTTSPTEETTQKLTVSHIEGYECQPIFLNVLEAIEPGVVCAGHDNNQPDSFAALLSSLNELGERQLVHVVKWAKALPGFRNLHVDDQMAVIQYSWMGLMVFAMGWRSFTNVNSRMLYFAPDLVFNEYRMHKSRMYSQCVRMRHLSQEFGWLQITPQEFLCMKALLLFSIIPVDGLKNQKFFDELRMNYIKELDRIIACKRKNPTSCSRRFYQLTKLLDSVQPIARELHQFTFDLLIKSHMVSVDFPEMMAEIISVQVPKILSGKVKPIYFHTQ

SMILES	outcome [1]	Potency [2]	Potency [3]	Potency [4]	outcome [5]	Potency [6]	Potency [7]	Potency [8]	outcome [9]	Potency [10]	Potency [11]	outcome [12]	Potency [13]	outcome [14]	Potency [15]	Potency [16]	outcome [17]	Potency [18]	outcome [19]	Potency [20]
FC(F)(F)C(Cl)(Cl)Cl	inactive	inactive	inactive	inactive	inactive	inactive	inactive	inactive	inactive	inactive	inactive	inactive	inactive	inactive	inactive	inactive	–	–	–	–
CC(C)C1=CC2=CC[C@@H]3[C@](C)(CCC[C@@]3(C)C(=O)O)[C@H]2CC1	inactive	inactive	inactive	inactive	inactive	inactive	inactive	inactive	inactive	inactive and 54.9 µM [inconclusive] (active)	inactive	inactive	inactive	inactive	inactive	inactive	–	–	–	–
C[C@@H](N)C(=O)O	inactive	inactive	inactive	inactive	inactive	inactive	inactive	inactive	inactive	–	inactive	–	–	–	inactive	inactive	inactive	inactive	inactive	–
CCOC(=O)C1CC(=O)C(=C(O)C2CC2)C(=O)C1 (configuration not stated)	inactive	inactive	inactive	inactive	inactive	inactive	inactive	inactive	inactive	inactive	inactive	inactive	inactive	inactive	inactive	inactive	–	–	–	–
CCCCC1CCC(=O)O1 (configuration not stated)	inactive	inactive	inactive	inactive	inactive	inactive	inactive	inactive	inactive	inactive	inactive	inactive	inactive	inactive	inactive	inactive	–	–	–	–
CN(C)Cc1ccccc1	inactive	inactive	inactive	inactive	inactive	inactive	inactive	inactive	inactive	–	inactive	–	–	–	inactive	inactive	inactive	inactive	inactive	inactive
CCOc1ccc(OCC)c(Cl)c1	inactive	inactive	inactive	inactive	inactive	inactive	inactive	inactive	inactive	inactive	inactive	inactive	inactive	inactive	inactive	inactive	–	–	–	–
CCOC(=O)NCCC[Si](OCC)(OCC)OCC	inactive	inactive	inactive	inactive	inactive	inactive	inactive	inactive	inactive	inactive	inactive	inactive	inactive	inactive	inactive	inactive	–	–	–	–
